# Data taken from PubChem BioAssay (EPA / NIEHS).
# Active and inactive are the calls of the source. How the source made its calls: active means hit-call score of the fitted dose curve at least 0.9, where 1 is the maximum; inactive means score below 0.9.
# Molecular target: Transcriptional activator Myb (Homo sapiens) (UniProt P10242)
# Assay: ATG_Myb_CIS: Attagene CIS-FACTORIAL HepG2 Assay for human Myeloblastosis (Myb) Proto-Oncogene Transcription Factor (AID 2282986)
# Settings: HepG2 Attagene CIS-FACTORIAL Myb reporter transcription; actives raise or lower the signal
# Procedure: ATG_CIS is a cell-based, multiplexed-readout assay that uses HepG2, a human liver cell line, with measurements taken at 24 hours after chemical dosing in a 24-well plate.ATG_Myb_CIS is one of 52 assay component(s) measured or calculated from the ATG_CIS assay. It is designed to make measurements of mRNA induction, a form of inducible reporter, as detected with fluorescence intensity signals by Reverse transcription polymerase chain reaction (RT-PCR) and Capillary electrophoresis technology.Data from the assay component ATG_Myb_CIS was analyzed into 1 assay endpoint. This assay endpoint, ATG_Myb_CIS, was analyzed with bidirectional fitting relative to DMSO as the negative control and baseline of activity. Using a type of inducible reporter, measures of mRNA for gain or loss-of-signal activity can be used to understand the reporter gene at the transcription factor-level as they relate to the gene MYB. Furthermore, this assay endpoint can be referred to as a primary readout, because this assay has produced multiple assay endpoints where this one serves a reporter gene function. To generalize the intended target to other relatable targets, this assay endpoint is annotated to the dna binding intended target family, where the subfamily is MYB proteins.
# Human liver HepG2 cells are transiently transfected with multiple reporter transcription units (MRTUs) in 6-well plates using FuGene 6 reagent (Roche; 3 ml FuGene/1 mg DNA). The MRTU constructs are regulated by a cis-regulating element (promoter). […] A major difference between the CIS and TRANS system is that in CIS activities of endogenous TFs are measured, whereas the TRANS assay evaluates changes in activities of exogenous, chimeric NR-Gal4 proteins. […] At the end of 24 hour incubation, total RNA was isolated using TriZol reagent (Invitrogen). The isolated RNA is then reverse-transcribed using oligo(dT) primer and Mo-MLV reverse transcriptase (Invitrogen) with DNAse I (Ambion) treatment for 30 min. The one-tenth of the produced cDNA was amplified by PCR using Taq DNA polymerase (Invitrogen) and two reporter sequence-specific primers. The PCR products were fluorescently labeled by primer extension with 6-arboxyfluorescein (6-FAM) 5'-labeled reporter sequence-specific primer (2 min at 95 C, 20 s at 68 C and 10 min at 72 C) and these products were digested with 5U of HpaI (New England Biolabs) for 2h at 37 C. The fragments were purified using Qiaquick PCR columns (Qiagen), analyzed on an ABI 3130xL genetic analyzer (Applied Biosystems) with peak positions identified by using a set of X-rhodamine (ROX)-labeled MapMarker1000 molecular weight standards (BioVentures). The raw capillary electrophoresis data was processed using Attagraph software (Attagene).
# Chain of Transcriptional activator Myb (Homo sapiens) (P10242 whole entry, looked up): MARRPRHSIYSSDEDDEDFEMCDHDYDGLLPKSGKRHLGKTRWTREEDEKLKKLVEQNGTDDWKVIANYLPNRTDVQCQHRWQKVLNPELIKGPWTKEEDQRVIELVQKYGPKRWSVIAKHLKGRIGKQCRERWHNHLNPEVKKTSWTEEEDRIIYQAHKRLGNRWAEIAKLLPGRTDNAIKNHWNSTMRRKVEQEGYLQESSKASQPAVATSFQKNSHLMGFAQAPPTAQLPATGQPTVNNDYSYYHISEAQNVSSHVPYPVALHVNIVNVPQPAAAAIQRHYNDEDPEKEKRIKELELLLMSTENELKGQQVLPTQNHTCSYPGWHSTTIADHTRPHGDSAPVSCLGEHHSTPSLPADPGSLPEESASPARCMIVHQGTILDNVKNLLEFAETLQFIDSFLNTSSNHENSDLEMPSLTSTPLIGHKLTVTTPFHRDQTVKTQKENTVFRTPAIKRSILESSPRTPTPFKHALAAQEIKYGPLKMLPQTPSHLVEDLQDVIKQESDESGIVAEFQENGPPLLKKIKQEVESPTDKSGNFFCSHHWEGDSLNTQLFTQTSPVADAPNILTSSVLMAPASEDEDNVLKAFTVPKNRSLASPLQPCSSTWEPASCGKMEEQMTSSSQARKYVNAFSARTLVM
SMILES,AC50,outcome
O=Cc1ccc(Cl)c([N+](=O)[O-])c1,144 µM (active),–
CC(=O)O[C@H](CC(=O)[O-])C[N+](C)(C)C,–,inactive
CN1[C@@H]2CC(OC(=O)[C@H](CO)c3ccccc3)C[C@H]1[C@@H]1O[C@@H]12 (stereo not given in full),–,inactive
CNCCCC12CCC(c3ccccc31)c1ccccc12,–,inactive
CO[Si](C)(OC)c1ccccc1,–,inactive
O=[N+]([O-])c1ccc(Nc2ccc(Nc3ccccc3)c(S(=O)(=O)O)c2)c([N+](=O)[O-])c1,–,inactive
CCC(=O)OCc1ccccc1,–,inactive
COc1cc(C(C)(C)C)c(O)c(C(C)(C)C)c1,–,inactive
CCN(CC)c1ccc(C(=C2C=CC(=[N+](CC)CC)C=C2)c2ccc(S(=O)(=O)O)cc2S(=O)(=O)[O-])cc1,–,inactive
Cc1ccccc1C=O,–,inactive
CCCCCCCCCOC(C)=O,–,inactive
O=C1CCCCCCCCCCOCCCCO1,–,inactive
CCCCCCCCCCCCSC,–,inactive
Cc1c(Cl)c(=O)oc2cc(O)ccc12,–,inactive
CC(=O)OCCOC(C)=O,–,inactive
CC1COc2ccccc2N1C(=O)C(Cl)Cl (stereo not given),–,inactive
O=c1[nH]nnc2ccccc12,–,inactive
CCc1ccc(C=O)cc1,–,inactive
C[Si](O[Si](C)(C)C)O[Si](C)(C)C,–,inactive
OCCN1CCNCC1,–,inactive

SMILES,AC50,outcome
CC1(C)[C@H]2CC[C@]1(C)[C@H](O)C2,–,inactive
COc1cc2ncnc(Nc3cccc(Cl)c3)c2cc1OC,–,inactive
NCCCCCCN,–,inactive
COC(=O)C1=C(C)NC(C)=C(C(=O)OCCN(C)Cc2ccccc2)C1c1cccc([N+](=O)[O-])c1 (stereo not given),–,inactive
C=CC(=O)OCCOCCOCC,–,inactive
CC1CCC(C(C)CS)CC1S (stereo not given),50.5 µM (active),–
CC(CCO)CCCC(C)(C)O (stereo not given),–,inactive
OC1C(O)C(O)C(O)C(O)C1O (stereo not given),–,inactive
C=CC(C)(O)CCC=C(C)CCC=C(C)C (stereo not given),163 µM (active),–
C=C(C)[C@@H]1CCC2=CC(=O)C[C@@H](C)[C@]2(C)C1,–,inactive
CCCC(=O)c1cc(O)c(O)cc1O,–,inactive
CC(O)C(C)O (stereo not given),–,inactive
O=C(O)c1cn(-c2ccc(F)cc2)c2cc(N3CCNCC3)c(F)cc2c1=O,–,inactive
COCCOCCOCCOCCOCCO,–,inactive
CC1(C)[C@H](C(=O)OCc2cccc(Oc3ccccc3)c2)[C@@H]1C=C(Cl)Cl,–,inactive
COc1ccc(OC)c(OC)c1,–,inactive
COC(=O)Cc1cccc2ccccc12,–,inactive
O=C(Nc1ccccc1)c1cc([N+](=O)[O-])ccc1Cl,–,inactive
FC1(F)C(F)(F)C(F)(F)C2(F)C(F)(C1(F)F)C(F)(F)C(F)(F)C1(F)C(F)(F)C(F)(F)C(F)(F)C(F)(F)C12F (stereo not given),–,inactive
OCc1cccnc1,–,inactive
